Assay [1] is described as follows: suppression of KLF5 promoter-driven luciferase – DLD-1 cells, luminescence, confirmation (AID 1834;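 active = inhibition above a set limit taken from the earlier primary screen, cut at about 63% in these data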;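 note: 0% = DMSO wells and 100% = LY294002 at 200 µM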). The conditions noted are these: DLD-1 KLF5 promoter firefly luciferase reporter, at 4 µM, active compounds read high. A general note: In a reporter assay the amount or activity of a reporter protein is the signal.
A short description of assay [2]: IEC-6 intestinal cell killing – luminescence, triplicate, cytotoxicity control for KLF5 inhibitor project (AID 1905; in the data active = inhibition above about 23%;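 note: cells exposed to compounds for 48 hours before viability read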). The conditions noted are these: IEC-6 rat intestinal cells, viability luminescence; at 4 µM; active compounds read high.
The target of assay [3] is Insulin-degrading enzyme (Homo sapiens) (UniProt P14735). As to the kind of experiment: cellular IDE Abeta-cleavage inhibition – fluorescence polarization, HEK cells, FAbetaB substrate, confirmation (AID 435028;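 active = mean inhibition across triplicate wells above the cutoff set by the earlier primary insulin-degrading enzyme screen, cut at about 16% in these data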;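 note: 0% = DMSO wells and 100% = 60 µM reference IDE inhibitor Ii1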). The conditions noted are these: at 5.59 µM, active compounds read high. (Fluorescence polarisation rises when a labelled molecule tumbles more slowly, as on binding a larger partner.)
Chain of Insulin-degrading enzyme (Homo sapiens) (P14735 whole entry, looked up): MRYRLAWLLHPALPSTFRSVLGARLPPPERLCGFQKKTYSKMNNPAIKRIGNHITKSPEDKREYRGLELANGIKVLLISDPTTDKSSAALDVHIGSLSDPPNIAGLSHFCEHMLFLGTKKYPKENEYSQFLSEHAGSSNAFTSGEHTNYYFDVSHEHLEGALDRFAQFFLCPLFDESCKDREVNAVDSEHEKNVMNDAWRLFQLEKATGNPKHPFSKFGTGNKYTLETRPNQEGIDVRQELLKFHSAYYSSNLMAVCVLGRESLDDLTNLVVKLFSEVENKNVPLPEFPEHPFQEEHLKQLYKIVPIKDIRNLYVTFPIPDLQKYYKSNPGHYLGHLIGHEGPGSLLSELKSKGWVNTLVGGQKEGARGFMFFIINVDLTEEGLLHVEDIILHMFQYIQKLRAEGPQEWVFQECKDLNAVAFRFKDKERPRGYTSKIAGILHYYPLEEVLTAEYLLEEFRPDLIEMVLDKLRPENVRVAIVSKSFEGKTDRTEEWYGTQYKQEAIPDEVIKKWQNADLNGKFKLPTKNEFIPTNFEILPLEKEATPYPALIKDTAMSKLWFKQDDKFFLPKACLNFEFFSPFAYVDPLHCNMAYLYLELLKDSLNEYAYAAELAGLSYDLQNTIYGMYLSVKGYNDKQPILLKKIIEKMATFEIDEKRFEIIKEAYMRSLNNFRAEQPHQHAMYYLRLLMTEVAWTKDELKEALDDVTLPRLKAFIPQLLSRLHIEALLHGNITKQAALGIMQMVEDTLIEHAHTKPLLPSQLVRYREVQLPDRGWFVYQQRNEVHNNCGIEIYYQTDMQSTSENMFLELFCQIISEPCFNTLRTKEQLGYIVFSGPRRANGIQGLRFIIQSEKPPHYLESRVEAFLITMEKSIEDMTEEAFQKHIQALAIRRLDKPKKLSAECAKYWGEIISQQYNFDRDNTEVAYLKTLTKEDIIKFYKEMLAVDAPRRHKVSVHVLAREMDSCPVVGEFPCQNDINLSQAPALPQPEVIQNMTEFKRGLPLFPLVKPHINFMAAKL

Assay [4] in a line: HEK cell viability loss – luminescence, cytotoxicity control for IDE inhibitor project (AID 449730; in the data active = inhibition above about 22%;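 note: 0% = vehicle wells and 100% = reference cytotoxic drug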). The conditions noted are these: HEK293 cytotoxicity, ATP luminescence; at 5.59 µM; active compounds read high.
Assay [5] is described as follows: reduced OD of T4-infected AddAB+ E. coli – absorbance, E. coli V3065, T4 phage, triplicate, AddAB inhibitor project, confirmation (AID 488942;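 active = mean inhibition above a set limit taken from the earlier primary screen, cut at about 13% in these data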;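 note: higher means less bacterial growth since AddAB block lets phage replicate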). The conditions noted are these: E. coli V3065 expressing H. pylori AddAB, at 11.9 µM, active compounds read high, T4 phage with gene 2 nonsense mutations.
Assay [6] is described as follows: reduced OD of phage-infected RecBCD+ V66 E. coli – absorbance, mutant T4 phage, counter-screen for AddAB inhibitor project (AID 488955;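 active = mean inhibition above the mean of solvent-only control wells plus 3 SD, cut at about 4% in these data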;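 note: optical density read after an 18 h incubation at 37 °C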). The conditions noted are these: OD growth, at 11.9 µM, active compounds read high.
Assay [7] can be described thus: bacterial growth inhibitors – absorbance, counter-screen for AddAB inhibitor project, confirmation (AID 488956; in the data active = inhibition above about 25%). The conditions noted are these: bacterial viability, absorbance (AddAB counterscreen); at 11.9 µM; active compounds read high.
Assay [8] in a line: potentiators of IFN-gamma STAT1 reporter activity – cell-based, HTS, luciferase reporter, confirmation (AID 1262;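 active = activation above a set limit carried over from the earlier primary STAT1 screen, cut at about 140% in these data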;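 note: simple ratio to median IFN-gamma plus DMSO wells so 0% means no light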). The conditions noted are these: NIH 3T3 STAT1-luciferase reporter, IFN-gamma potentiation, luminescence; at 5.7 µM; active compounds read high; 100% = IFN-gamma EC80 alone, no compound.
The nature of assay [9]: enhancement of NF-kB transcriptional signalling – cell-based, HEK293T, luciferase luminescence, TNF-alpha, counter-screen for STAT1 activator project (AID 1306;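 active = activation above the mean of solvent-only control wells plus 3 SD, set per campaign, cut at about 130% in these data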;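 note: TNF-alpha given at a submaximal dose yielding about 80% of full reporter signal; values are well signal over median control so 100% means no change and 0% no light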). The conditions noted are these: HEK293T NF-kB luciferase reporter, TNF-alpha stimulated, at 5.7 µM, active compounds read high, 100% = TNF-alpha with vehicle only. (Counterscreens check selectivity or assay interference.)

For assay [10], the target named is Signal transducer and activator of transcription 3 (Homo sapiens) (UniProt P40763). Briefly: enhancers of IL-6 STAT3 transcription – U3A cells, luciferase, luminescence, counter-screen for STAT1 activator project, confirmation (AID 1316;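 active = activation above the solvent-only control well mean plus 3 SD, set per plate batch, cut at about 110% in these data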;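 note: 0% = no luminescence and 100% = median IL-6 plus DMSO wells; higher means more STAT3 reporter activation so hits are non-selective activators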). The conditions noted are these: U3A cells STAT3-luciferase reporter, IL-6, luminescence; at 5.7 µM; active compounds read high; 100 = IL-6 alone, no compound effect; cells lack STAT1.

Assay [11] concerns DAF-12 nuclear receptor (Heterodera glycines), GAL4-LBD fusion. As to the kind of experiment: hgDAF-12 GAL4 fusion reporter activation, retest – cell-based, luminescence, HEK293, GAL4-LBD fusion, confirmation (AID 743050;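 active = mean activation over triplicate wells above the hit cutoff derived from the earlier primary screen, cut at about 11% in these data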;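 note: 0% = DMSO low control and 100% = 2 mM sodium butyrate high control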). The conditions noted are these: HEK293 GAL4-hgDAF12 luciferase reporter, agonist mode; at 6.8 µM; active compounds read high; percent of butyrate response.
In assay [12] the target is Oxysterols receptor LXR-beta (Homo sapiens) (UniProt P55055). Briefly: nonspecific reporter activation via LXR – cell-based, luminescence, HEK293, H. glycines campaign, counter-screen for hgDAF-12 agonist project, confirmation (AID 743051;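 active = mean activation of the triplicate above a set limit carried over from the primary screen, none filed active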). The conditions noted are these: HEK293 Gal4-LXR luciferase reporter, 24 h; at 6.8 µM; active compounds read high.
Chain of Oxysterols receptor LXR-beta (Homo sapiens) (P55055 whole entry, looked up, the tested form may be a part): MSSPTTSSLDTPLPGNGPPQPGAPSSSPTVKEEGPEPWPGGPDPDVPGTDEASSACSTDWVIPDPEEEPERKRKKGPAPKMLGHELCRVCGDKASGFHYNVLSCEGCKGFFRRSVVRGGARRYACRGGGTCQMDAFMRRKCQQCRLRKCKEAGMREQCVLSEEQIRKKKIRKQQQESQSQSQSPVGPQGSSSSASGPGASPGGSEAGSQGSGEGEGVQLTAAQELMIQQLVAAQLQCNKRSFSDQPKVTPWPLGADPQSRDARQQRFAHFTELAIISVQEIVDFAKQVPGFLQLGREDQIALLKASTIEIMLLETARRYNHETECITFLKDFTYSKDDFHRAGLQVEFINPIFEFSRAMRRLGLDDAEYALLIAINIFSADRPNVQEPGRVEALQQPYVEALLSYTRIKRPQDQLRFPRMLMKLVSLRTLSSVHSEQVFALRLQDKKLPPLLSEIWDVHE
A short description of assay [13]: blockers of IL-6 STAT3 signaling – U3A cells, luciferase, luminescence, confirmation (AID 1265;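 active = inhibition above the hit cutoff computed for the primary STAT3 screen, cut at about 44% in these data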;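 note: 0% = IL-6 plus DMSO and 100% = IL-6 plus nifuroxazide control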). The conditions noted are these: IL-6 STAT3 luciferase reporter, at 5.7 µM, active compounds read high, cell line lacks STAT1.
Assay [14] is described as follows: inhibition of TNF-alpha-driven NF-kB transcription – cell-based, HEK293T, luciferase, TNF-alpha stimulus, counter-screen for STAT3 inhibitor project, confirmation (AID 1308;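 active = inhibition above the mean of solvent-only control wells plus 3 SD, cutoff set per campaign, cut at about 13% in these data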;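 note: 0% = TNF-alpha with DMSO and 100% = TNF-alpha with MG high control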). The conditions noted are these: HEK293T NF-kB luciferase reporter, TNF-alpha induced; at 5.7 µM; active compounds read high.
Assay [15] in a line: inhibition of STAT1-driven transcription – cell-based, NIH 3T3, luciferase luminescence, IFN-gamma, counter-screen for STAT3 inhibitor project, confirmation (AID 1317).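 Note: 0% = DMSO with IFN-gamma and 100% = nifuroxazide control.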 The conditions noted are these: NIH 3T3 STAT1-luciferase reporter, IFN-gamma induced, at 5.7 µM, active compounds read high.

SMILES strings stand for the structures. Some of the results follow. Values without a mark were called inactive. Active and inactive are the calls of the source.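 Rule for the calls, unless noted: active = inhibition above the mean plus 3 SD of solvent-only control wells, limit set per screening run (cut at about 16% in these data); inactive = the rest.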

In the case of `COc1ccc(CS(=O)/C(Cl)=C(/Cl)C(=O)Nc2ccc(OC)nc2)cc1` (stereo not drawn), the values for the inhibition in assay [1] and in assay [2] were 97% (active) and 63.7% (active), respectively.

In the case of `CN1C(=O)/C(=C/C=C2\SCCN2C)OC1=S`, the inhibition in [3] is 86.5% (active); in assay [4] it was 9.01%.

Regarding `CCn1c(/C=C/c2ccc([N+](=O)[O-])o2)nc2ccccc2c1=O`, the inhibition in assay [5] was 92.8% (active); in assay [6], 12.8% (active); in assay [7], 42.1% (active).

Take `CC(C)(C)C(=O)c1cnc(Nc2ccccc2)s1`: the activation (% of control) in assay [8] is 164% (active); in assay [9], 121%; in assay [10], 105%. The figures for the activation in [11] and in assay [12] were 13.6% (active) and 0.48%, respectively.

As to `Cc1ccc(-n2ncc3c(N4CCN(c5ccc(F)cc5)CC4)ncnc32)c(C)c1`, the inhibition in [13] is 46.6% (active); in [14], 22.4% (active); in assay [15], 14.9%.

For the compound `c1ccc(-c2noc(-c3cccs3)n2)nc1`, the inhibition in assay [13] is 27.6%; in assay [14], -12.9%; in [15] it was -54.9%.

As to `Cc1ccc(-c2cn3cc([N+](=O)[O-])ccc3n2)cc1`, the results for the inhibition in assay [13], in assay [14] and in assay [15] were 60.3% (active), -3.2% and -77%, respectively.

Regarding `C=CC[n+]1c(-c2ccc(C)cc2)csc1NNC(=O)Nc1ccccc1`, the inhibition in assay [13] was 51.1% (active); in assay [14], 18.4% (active); in assay [15] it was 16.9% (active).

On to `Cc1ccc2nc(-c3ccc(NC(=O)c4cccnc4)cc3)oc2c1`, for which the inhibition is 31.7% in [13], -25.2% in assay [14] and -38.3% in [15].

Regarding `CCOc1cccc(/C=C/c2ccc3ccccc3n2)c1OC(C)=O`, the figures for the inhibition in assay [13], in assay [14] and in [15] were -2.03%, -34.1% and -15.3%, respectively.

With `Cc1nc(-c2ccc(NC(=O)c3cccs3)cc2)cs1`, the inhibition is 27.5% in [13], -26.7% in [14] and -111% in assay [15].

A word on the inhibition: it is the relative decrease from the control value, in per cent.

Source of the values: PubChem BioAssay.
